Source: the supplement of paper PMC10849652
About 7,900 targets were measured; listed, in parts, are those with a hit and a random draw of the rest. About 0.6% of all pairs of compound and target were hits.

Legend:
Experiment in all cases: log2 fold change, soluble protein after heating vs DMSO (PISA); higher = thermal stabilisation; K562 cells, 10 uM, 30 min; active = over 0.2 and 3.5 SD of the protein, either way, in both replicates (recomputed)
[1] = compound: C[C@H](C1=CC=C(C=C1)C(=O)NC2=C3C=CNC3=NC=C2)N
Method in brief: (§1)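 K562 cells at 2×10^6 cells/mL were given 10 μM compound for 30 min. Aliquots then went through 3 min of heating across 48°C-58°C, were pooled, and were extracted in PBS with 0.5% NP-40 at 4°C, and the supernatant after 21,000xg for 90 min was quantified by TMTpro 16plex LC-MS/MS with channel sums equalised. Thermal stability relative to control samples, from duplicates, is given as log2 fold change.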

tozasertib = compound: Cc1cc(Nc2cc(N3CCN(C)CC3)nc(Sc3ccc(NC(=O)C4CC4)cc3)n2)n[nH]1 [tozasertib]
Method in brief: as §1

[2] = compound: C[C@@H]1COCCN1C2=NC(=NC(=C2)C3(CC3)S(=O)(=O)C)C4=C5C=CNC5=CC=C4
Method in brief: as §1

duvelisib = compound: C[C@H](Nc1ncnc2nc[nH]c12)c1cc2cccc(Cl)c2c(=O)n1-c1ccccc1 [duvelisib]
Method in brief: as §1

[3] = compound: Cc1cc(SCc2sc(-c3ccc(C(F)(F)F)cc3)nc2C)ccc1OCC(=O)O
Method in brief: as §1

[4] = compound: CS(=O)(=O)c1ccc(-c2cnc(N)c(C(=O)Nc3ccccc3)n2)cc1
Method in brief: as §1

gandotinib = compound: Cc1cc(Nc2cc(CN3CCOCC3)c3nc(C)c(Cc4ccc(Cl)cc4F)n3n2)n[nH]1 [gandotinib]
Method in brief: as §1

ispinesib = compound: Cc1ccc(C(=O)N(CCCN)[C@@H](c2nc3cc(Cl)ccc3c(=O)n2Cc2ccccc2)C(C)C)cc1 [ispinesib]
Method in brief: as §1

crizotinib = compound: C[C@@H](Oc1cc(-c2cnn(C3CCNCC3)c2)cnc1N)c1c(Cl)ccc(F)c1Cl [crizotinib]
Method in brief: as §1

doramapimod = compound: Cc1ccc(-n2nc(C(C)(C)C)cc2NC(=O)Nc2ccc(OCCN3CCOCC3)c3ccccc23)cc1 [doramapimod]
Method in brief: as §1

Measured: log2 fold change

CPNE5 (UniProt Q9HCH3)
inactive: [1] 0.148 | tozasertib 0.374

CFAP47 (UniProt Q6ZTR5)
inactive: [2] 0.099 | duvelisib -0.027 | [3] -0.302

CORO2A (UniProt Q92828)
inactive: [4] -0.085 | [1] 0.101 | duvelisib 0.061 | gandotinib 0.061 | tozasertib -0.028 | [3] 0.023 | ispinesib -0.046

CEMIP2 (UniProt Q9UHN6)
inactive: crizotinib 0.075 | [2] 0.023 | [1] 0.03 | duvelisib 0.037 | gandotinib -0.129 | tozasertib 0 | [3] -0.136 | doramapimod -0.144 | ispinesib -0.148

CLINT1 (UniProt Q14677)
UniProt Q14677, sequence (Q14677 whole entry, looked up): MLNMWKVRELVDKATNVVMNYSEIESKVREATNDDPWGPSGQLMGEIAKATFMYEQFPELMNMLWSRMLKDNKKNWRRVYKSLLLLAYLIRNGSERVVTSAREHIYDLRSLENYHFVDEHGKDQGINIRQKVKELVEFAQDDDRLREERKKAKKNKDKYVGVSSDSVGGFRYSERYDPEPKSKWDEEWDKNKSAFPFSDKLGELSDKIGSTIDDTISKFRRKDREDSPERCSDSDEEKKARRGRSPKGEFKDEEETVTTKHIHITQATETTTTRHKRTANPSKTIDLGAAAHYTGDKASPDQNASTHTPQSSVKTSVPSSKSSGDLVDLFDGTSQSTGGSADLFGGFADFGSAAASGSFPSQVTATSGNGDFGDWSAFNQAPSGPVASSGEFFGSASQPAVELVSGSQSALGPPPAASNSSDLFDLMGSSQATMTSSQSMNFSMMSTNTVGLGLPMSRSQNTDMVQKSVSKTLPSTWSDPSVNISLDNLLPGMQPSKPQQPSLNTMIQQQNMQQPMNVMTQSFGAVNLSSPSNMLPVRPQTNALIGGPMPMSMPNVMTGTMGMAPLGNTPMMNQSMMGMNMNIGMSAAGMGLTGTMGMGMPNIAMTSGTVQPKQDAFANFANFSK
inactive: crizotinib 0.166 | [1] 0.005 | duvelisib -0.08 | tozasertib 0.074 | [3] -0.155 | doramapimod 0.154

CRTC3 (UniProt Q6UUV7)
inactive: [4] -0.004 | [2] 0.177 | [1] 0.071 | tozasertib -0.121 | ispinesib 0.129

CNOT4 isoform 9 (UniProt O95628)
UniProt O95628, sequence (O95628 whole entry, looked up): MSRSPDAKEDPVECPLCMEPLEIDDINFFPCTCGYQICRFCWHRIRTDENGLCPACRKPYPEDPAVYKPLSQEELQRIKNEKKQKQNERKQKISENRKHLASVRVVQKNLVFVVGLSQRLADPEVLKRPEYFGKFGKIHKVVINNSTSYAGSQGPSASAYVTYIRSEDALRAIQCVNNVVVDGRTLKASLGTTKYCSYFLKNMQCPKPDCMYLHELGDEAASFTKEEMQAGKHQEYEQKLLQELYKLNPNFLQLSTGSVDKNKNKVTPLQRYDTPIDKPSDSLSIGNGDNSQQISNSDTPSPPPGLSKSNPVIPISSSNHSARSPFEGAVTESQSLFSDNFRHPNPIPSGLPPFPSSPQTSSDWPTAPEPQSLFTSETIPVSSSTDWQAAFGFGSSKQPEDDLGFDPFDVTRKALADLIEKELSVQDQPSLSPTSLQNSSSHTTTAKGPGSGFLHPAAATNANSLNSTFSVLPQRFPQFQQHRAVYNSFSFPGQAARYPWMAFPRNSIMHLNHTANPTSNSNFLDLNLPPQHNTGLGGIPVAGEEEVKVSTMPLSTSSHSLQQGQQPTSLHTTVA
active: [1] 0.484
inactive: crizotinib -0.094 | duvelisib -0.076 | gandotinib -0.059 | tozasertib -0.028 | [3] -0.086 | doramapimod 0.274 | ispinesib -0.102

CEBPZOS (UniProt A8MTT3)
inactive: duvelisib 0.055 | gandotinib -0.189 | tozasertib -0.031 | [3] -0.013 | doramapimod 0.066 | ispinesib 0.016
active: crizotinib 0.26

COMMD3-BMI1 (UniProt R4GMX3)
inactive: [4] 0.074 | [2] -0.031 | [1] 0.019 | gandotinib -0.011 | tozasertib -0.048

CDK19 (UniProt Q9BWU1)
UniProt Q9BWU1, sequence (Q9BWU1 whole entry, looked up): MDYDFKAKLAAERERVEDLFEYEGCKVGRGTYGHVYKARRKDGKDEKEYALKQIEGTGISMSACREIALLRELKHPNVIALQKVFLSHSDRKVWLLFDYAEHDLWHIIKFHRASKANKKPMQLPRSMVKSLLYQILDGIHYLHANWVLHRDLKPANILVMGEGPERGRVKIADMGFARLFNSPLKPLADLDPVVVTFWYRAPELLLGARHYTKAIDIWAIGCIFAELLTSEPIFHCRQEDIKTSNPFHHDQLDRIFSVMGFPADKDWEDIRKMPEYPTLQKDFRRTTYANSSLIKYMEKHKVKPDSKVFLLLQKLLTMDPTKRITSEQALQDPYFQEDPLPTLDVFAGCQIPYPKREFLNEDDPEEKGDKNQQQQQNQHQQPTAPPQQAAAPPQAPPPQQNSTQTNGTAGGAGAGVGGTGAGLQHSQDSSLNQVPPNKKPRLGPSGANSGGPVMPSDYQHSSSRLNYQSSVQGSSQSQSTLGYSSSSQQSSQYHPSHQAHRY
inactive: [4] 0.042 | [2] 0.03 | [1] 0.401 | duvelisib -0.089 | gandotinib -0.051 | tozasertib -0.197 | [3] 0.034 | ispinesib 0.291

CARD9 (UniProt Q9H257)
inactive: crizotinib -0.023 | doramapimod 0.135 | ispinesib -0.398

CDK2AP2 (UniProt O75956)
UniProt O75956, sequence (O75956 whole entry, looked up): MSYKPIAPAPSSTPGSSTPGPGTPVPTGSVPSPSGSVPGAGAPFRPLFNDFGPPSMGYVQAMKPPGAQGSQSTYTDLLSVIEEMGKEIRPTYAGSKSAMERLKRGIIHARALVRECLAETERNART
inactive: crizotinib 0.213 | [2] 0.173 | [1] -0.015 | doramapimod -0.014 | ispinesib -0.011

CASK (UniProt O14936)
UniProt O14936, sequence (O14936 whole entry, looked up): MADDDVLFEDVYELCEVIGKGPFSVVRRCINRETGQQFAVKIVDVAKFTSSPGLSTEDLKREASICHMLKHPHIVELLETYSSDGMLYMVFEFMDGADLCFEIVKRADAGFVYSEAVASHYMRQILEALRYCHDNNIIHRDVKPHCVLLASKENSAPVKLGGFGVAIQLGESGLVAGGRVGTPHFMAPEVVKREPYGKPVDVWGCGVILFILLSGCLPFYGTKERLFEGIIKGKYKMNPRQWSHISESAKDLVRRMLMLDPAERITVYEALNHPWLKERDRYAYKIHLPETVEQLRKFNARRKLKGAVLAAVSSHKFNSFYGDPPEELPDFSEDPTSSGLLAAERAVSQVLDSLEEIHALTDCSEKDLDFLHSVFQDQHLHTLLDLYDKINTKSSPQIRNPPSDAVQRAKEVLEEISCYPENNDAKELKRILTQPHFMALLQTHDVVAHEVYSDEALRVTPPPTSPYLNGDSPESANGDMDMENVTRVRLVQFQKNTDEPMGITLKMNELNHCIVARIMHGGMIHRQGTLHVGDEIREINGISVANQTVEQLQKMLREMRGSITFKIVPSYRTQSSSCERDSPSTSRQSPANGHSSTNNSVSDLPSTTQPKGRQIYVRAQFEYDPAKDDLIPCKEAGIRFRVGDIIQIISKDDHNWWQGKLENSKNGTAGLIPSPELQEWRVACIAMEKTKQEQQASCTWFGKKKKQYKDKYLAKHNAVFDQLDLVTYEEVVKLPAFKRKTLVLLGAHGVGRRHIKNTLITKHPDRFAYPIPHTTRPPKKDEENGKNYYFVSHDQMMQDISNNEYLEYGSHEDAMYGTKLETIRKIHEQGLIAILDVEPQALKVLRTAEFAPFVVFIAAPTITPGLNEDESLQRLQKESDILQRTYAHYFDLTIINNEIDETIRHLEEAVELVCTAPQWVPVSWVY
inactive: duvelisib 0.049 | [3] -0.039 | doramapimod 0.034

CLCN5 isoform 2 (UniProt P51795)
inactive: crizotinib -0.321 | [1] -0.123 | duvelisib 0.188 | gandotinib -0.083 | tozasertib 0.122 | [3] -0.049 | doramapimod -0.03
active: ispinesib -0.419

CRMP1 isoform 2 (UniProt Q14194)
UniProt Q14194, sequence (Q14194 whole entry, looked up): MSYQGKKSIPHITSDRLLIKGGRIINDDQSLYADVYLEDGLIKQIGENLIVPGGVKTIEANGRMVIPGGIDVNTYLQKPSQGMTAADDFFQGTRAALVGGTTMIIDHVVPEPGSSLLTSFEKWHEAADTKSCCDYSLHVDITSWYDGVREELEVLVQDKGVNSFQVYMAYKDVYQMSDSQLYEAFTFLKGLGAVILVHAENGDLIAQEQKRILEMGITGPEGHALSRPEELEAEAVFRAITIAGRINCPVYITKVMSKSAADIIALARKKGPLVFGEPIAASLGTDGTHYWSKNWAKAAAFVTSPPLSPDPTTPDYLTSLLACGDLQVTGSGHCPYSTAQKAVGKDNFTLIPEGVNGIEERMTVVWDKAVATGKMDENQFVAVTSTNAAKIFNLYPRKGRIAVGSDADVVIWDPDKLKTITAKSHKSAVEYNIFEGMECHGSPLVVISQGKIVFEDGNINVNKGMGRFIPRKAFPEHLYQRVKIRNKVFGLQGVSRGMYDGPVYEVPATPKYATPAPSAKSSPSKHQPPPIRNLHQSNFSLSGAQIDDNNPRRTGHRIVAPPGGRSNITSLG
inactive: [4] 0.024 | [1] 0.08 | duvelisib 0.208 | gandotinib -0.132 | tozasertib -0.602 | [3] -0.003

CCDC82 (UniProt Q8N4S0)
UniProt Q8N4S0, sequence (Q8N4S0 whole entry, looked up): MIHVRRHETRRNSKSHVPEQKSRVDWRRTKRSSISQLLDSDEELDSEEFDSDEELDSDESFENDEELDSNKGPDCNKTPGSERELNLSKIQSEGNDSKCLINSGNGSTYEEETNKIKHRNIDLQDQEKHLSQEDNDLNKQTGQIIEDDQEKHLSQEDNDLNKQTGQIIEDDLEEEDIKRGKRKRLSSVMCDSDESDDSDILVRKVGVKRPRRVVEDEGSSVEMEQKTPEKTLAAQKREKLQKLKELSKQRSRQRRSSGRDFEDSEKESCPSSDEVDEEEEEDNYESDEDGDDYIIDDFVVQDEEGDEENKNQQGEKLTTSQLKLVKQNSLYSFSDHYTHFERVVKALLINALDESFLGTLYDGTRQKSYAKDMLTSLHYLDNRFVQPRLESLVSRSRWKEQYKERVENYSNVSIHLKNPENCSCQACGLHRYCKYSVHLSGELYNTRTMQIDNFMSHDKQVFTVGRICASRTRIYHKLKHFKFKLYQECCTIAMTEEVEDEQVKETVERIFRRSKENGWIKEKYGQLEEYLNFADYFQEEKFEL
inactive: crizotinib 0.148 | [2] -0.174 | [1] 0.015 | duvelisib -0.223 | tozasertib -0.106 | [3] -0.119 | doramapimod -0.165 | ispinesib -0.026

CA1 (UniProt E5RIF9)
inactive: [2] -0.134 | duvelisib 0.055 | tozasertib -0.153 | [3] -0.613

CFAP58 (UniProt Q5T655)
inactive: gandotinib -0.011 | ispinesib -0.165

CREB3L2 (UniProt Q70SY1)
UniProt Q70SY1, sequence (Q70SY1 whole entry, looked up): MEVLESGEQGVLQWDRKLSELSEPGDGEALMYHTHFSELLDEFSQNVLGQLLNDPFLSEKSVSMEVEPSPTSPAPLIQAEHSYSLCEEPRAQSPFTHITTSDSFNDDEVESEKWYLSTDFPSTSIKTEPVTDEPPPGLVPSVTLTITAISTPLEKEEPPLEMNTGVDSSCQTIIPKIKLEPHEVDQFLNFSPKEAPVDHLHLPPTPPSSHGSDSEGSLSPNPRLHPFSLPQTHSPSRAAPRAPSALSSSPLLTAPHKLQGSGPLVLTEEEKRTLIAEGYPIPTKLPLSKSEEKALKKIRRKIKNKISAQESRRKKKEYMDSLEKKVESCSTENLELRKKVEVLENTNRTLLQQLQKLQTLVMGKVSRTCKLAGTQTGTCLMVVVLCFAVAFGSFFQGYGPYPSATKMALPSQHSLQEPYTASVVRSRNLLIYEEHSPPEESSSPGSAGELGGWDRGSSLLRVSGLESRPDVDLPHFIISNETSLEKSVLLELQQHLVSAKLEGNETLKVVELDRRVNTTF
inactive: crizotinib 0.098 | [2] -0.076 | [1] -0.26 | tozasertib -0.132 | doramapimod 0.128 | ispinesib -0.342

CKS2 (UniProt P33552)
inactive: duvelisib 0.01 | gandotinib -0.272 | tozasertib -0.094 | [3] -0.038

CLN8 (UniProt Q9UBY8)
UniProt Q9UBY8, sequence (Q9UBY8 whole entry, looked up): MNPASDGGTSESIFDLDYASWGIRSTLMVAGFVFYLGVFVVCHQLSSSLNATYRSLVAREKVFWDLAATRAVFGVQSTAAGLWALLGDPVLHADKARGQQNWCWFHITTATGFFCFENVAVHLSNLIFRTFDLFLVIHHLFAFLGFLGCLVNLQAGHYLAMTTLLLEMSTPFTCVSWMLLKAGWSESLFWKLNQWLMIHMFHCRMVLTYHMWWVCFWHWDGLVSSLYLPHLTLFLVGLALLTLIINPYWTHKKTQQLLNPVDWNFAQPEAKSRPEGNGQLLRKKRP
inactive: [4] -0.006 | [1] 0.161 | duvelisib 0.049 | gandotinib -0.1 | tozasertib -0.05 | [3] -0.09 | ispinesib -0.15

CLPTM1L (UniProt G5E9Z2)
inactive: [4] -0.317 | [2] 0.073 | [1] 0.067 | gandotinib -0.382 | tozasertib -0.049

C5orf30 (UniProt Q96GV9)
inactive: [2] 0.352 | tozasertib -0.24

CCND3 (UniProt P30281)
UniProt P30281, sequence (P30281 whole entry, looked up): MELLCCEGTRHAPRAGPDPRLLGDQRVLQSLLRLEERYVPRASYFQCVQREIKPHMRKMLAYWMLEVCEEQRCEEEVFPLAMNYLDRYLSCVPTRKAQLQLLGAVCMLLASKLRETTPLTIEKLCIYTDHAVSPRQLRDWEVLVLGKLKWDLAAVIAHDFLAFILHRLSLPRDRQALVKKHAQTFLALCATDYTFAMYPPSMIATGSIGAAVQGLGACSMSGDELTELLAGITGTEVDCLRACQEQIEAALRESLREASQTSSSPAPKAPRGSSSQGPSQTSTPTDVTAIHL
inactive: [2] -0.271 | [1] 0.096 | duvelisib 0.014 | gandotinib -0.027 | tozasertib -0.058 | [3] 0.058 | ispinesib -0.116
